Assay results reported in PubChem BioAssay AID624330 (Southern Research Specialized Biocontainment Screening …, 2012).
The whole screen tested about 340,000 compounds, of which about 2,100 (0.62%) were called active.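 How the source made its calls: active means first-screen hits whose inhibition reached a set limit at any dose in the follow-up dose series; inconclusive means inhibition above the set first-screen limit but never retested; inactive means the rest.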 Only a sample is shown. Entries with a potency or affinity are not part of this list.

Molecular target: Rac GTPase-activating protein 1 (Homo sapiens) (UniProt Q9H0H5)
Test: MgcRacGAP GTPase-activating activity inhibitors, confirmation, biochemical, ADP Hunter fluorescence, primary and confirmatory (AID 624330);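 further: fluorescence reports GDP produced by GAP-driven GTP hydrolysis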
Settings: MgcRacGAP-stimulated Rac1 GTP hydrolysis, at 30 µM, hits give high values, GST-tagged Rac1 F28L mutant substrate

Rac GTPase-activating protein 1 (Homo sapiens), sequence (Q9H0H5 whole entry, looked up): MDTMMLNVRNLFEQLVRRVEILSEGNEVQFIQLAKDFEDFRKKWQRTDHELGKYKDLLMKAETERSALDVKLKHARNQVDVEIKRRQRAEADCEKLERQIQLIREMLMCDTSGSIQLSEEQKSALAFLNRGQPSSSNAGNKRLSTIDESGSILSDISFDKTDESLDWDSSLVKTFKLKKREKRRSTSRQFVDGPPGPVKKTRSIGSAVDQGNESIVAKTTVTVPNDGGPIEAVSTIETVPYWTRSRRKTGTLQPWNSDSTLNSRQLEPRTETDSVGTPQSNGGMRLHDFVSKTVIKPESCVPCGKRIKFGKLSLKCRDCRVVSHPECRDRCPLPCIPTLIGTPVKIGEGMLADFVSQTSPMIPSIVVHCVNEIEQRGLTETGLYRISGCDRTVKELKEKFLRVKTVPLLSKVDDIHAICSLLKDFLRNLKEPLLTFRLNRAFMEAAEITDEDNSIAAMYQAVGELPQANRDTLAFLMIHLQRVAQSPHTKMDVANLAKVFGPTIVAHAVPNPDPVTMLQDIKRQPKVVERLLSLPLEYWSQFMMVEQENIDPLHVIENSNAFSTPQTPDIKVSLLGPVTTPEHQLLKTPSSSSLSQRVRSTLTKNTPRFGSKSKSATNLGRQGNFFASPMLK

inhibition, inactive:
COc1cccc(C(=O)NCCS(=O)(=O)N2CCC3(CC2)OCCO3)c1 6.03%
CC(=O)CC(=O)Nc1cccc2c1CCCC2 5.33%
COC(=O)c1cc(CNC(=O)c2ccc(O)c(Cl)c2)ccc1OC 2.78%
COC(=O)c1ccc(NCc2cc(O)ccc2O)cc1O 27%
CNS(=O)(=O)c1ccc(C(=O)NCC(=O)NCC2COc3ccccc3O2)cc1 (stereo unspecified) 3.68%
O=C(Nc1ccccc1N1CCCC1)C1CCN(S(=O)(=O)c2ccccc2)CC1 2.86%
CC(C)OCCCNC(=O)CN1C(=O)/C(=C/c2ccccc2)Sc2ccccc21 -14.8%
Cc1ccc(-c2cc(C(=O)N(C)Cc3cnn(C)c3C)c3cc(Br)ccc3n2)cc1 7.31%
Cc1ccc(S(=O)(=O)/N=C2\C=C(NS(=O)(=O)c3ccccc3)C(=O)c3ccccc32)cc1 2.77%
O=C1C(Cl)=C(Nc2ccc(O)cc2)C(=O)c2ccccc21 27.1%
Cc1ccc(S(=O)(=O)Nc2ccc(N=Nc3ccc(O)cc3)cc2)cc1 21.7%
O=C1C(O)=C(O)C(=O)c2ccccc21 -6.63%
O[C@H]1C[C@H](c2ccccc2)N(Cc2cccs2)C[C@@H]1n1cc(-c2ccc(F)cc2)nn1 7.08%
Cc1[nH]c(=O)[nH]c(=O)c1S(=O)(=O)N1CCCC(C(=O)NCc2ccco2)C1 (stereo unspecified) 4.98%
COc1cc(OC)cc(C(=O)Oc2ccc(/C=N/Nc3nc4ccccc4s3)cc2OC)c1 12.4%
Brc1csc(/C=N/Nc2nc3ccccc3s2)c1 8.54%
Oc1ccccc1C=NNc1nc2ccccc2s1 4.1%
COc1ccc(C=NNc2nc3ccccc3s2)cc1 2.73%
COc1cc(/C=N/Nc2nc3ccccc3s2)ccc1OC(=O)c1ccccc1F 4.55%
COc1cc(/C=N/Nc2nc3ccccc3s2)cc([N+](=O)[O-])c1O 8.67%
COc1ccc(OC)c(C(=O)COC(=O)c2ccc(C)o2)c1 13%
Cc1ccc2c(c1)C1CC(C)(O2)N(c2cccc(C(=O)NC3CCN(Cc4ccccc4)CC3)c2)C(=O)N1 (stereo unspecified) 3.74%
O=C(CSc1ncnc2sc3c(c12)CCCC3)NC1CCS(=O)(=O)C1 (stereo unspecified) 12.7%
CCN(CC(=O)Nc1ccc(S(=O)(=O)N2CCCC2)cc1)Cc1ccccc1 1.79%
Cc1ccc(C)c(-n2cc(CNCCc3cnccn3)c(-c3ccccc3)n2)c1 12.1%
Cc1cc(OC(C)C(=O)NCc2ccccn2)c2c(C)cc(=O)oc2c1 (stereo unspecified) 0.55%
CC(=O)Nc1ccc2ccc3cccc4ccc1c2c34 6.5%
CC(=O)Nc1cccc2ccc(O)cc12 -6.95%
COc1cc(OC)cc(-c2ncc3ccccn23)c1 29.5%
Clc1ccc(-c2ncc3ccccn23)cc1 6.65%
Brc1ccc(-c2ncc3ccccn23)cc1 14.6%
c1ccc(-c2ncc3ccccn23)cc1 12%
Fc1ccc(-c2ncc3ccccn23)cc1 -4.81%
COc1ccc(-c2ncc3ccccn23)cc1 14.9%
CCN(CC)C(=O)[C@H]1CC(CC(=O)NC(C)(C)C)C(=O)N2CCc3c([nH]c4ccccc34)[C@]12C (stereo partly specified) 6.38%
O=C(Nc1ccon1)Nc1ccc(Cl)cc1Cl 2.26%
Cc1ccc(-c2nc3ncccc3o2)cc1NC(=O)CC(C)C 4.77%
CC(NC(=O)NC1CCCCC1)C(c1cccs1)N1CCN(C)CC1 (stereo unspecified) 1.37%
COc1ccc(CNC(=O)Cn2cc([N+](=O)[O-])nc2C)cc1 2.29%
O=C(CN1C(=O)C2CCCCC2C1=O)N1CCN(c2ncccn2)CC1 (stereo unspecified) 5.06%
O=C(O)CCC(=O)N1CCN(c2ncccn2)CC1 1.98%
COc1ccc2c(C)cc(=O)sc2c1 5.61%
O=C(Nc1cccc(NC(=O)c2ccccc2)n1)c1ccccc1 8.99%
Cc1cc(NC(=O)CN2CCCCCCC2)no1 18%
O=C(CN1CCCCC1)Nc1ccc(S(=O)(=O)NC2CCCCC2)cc1 5.84%
Cc1cc(NC(=O)CN2CCCC(C)C2)no1 (stereo unspecified) 20.7%
CCN1CCN(CC(=O)Nc2cc(C)on2)CC1 29.4%
CC1CCN(CC(=O)Nc2ccc(S(=O)(=O)N3CCC(C)CC3)cc2)CC1 23%
Cc1cc(NC(=O)CN2CCCCC2)no1 22.2%
COc1ccc(S(=O)(=O)N2CCOCC2)cc1C(=O)N(C)CCOc1ccc(Cl)cc1 6.35%
O=C1C2C3C=CC(O3)C2C(=O)N1Cc1ccncc1 (stereo unspecified) 1.25%
CN(CC1COc2ccccc2O1)C(=O)c1ccc(Cl)c(S(=O)(=O)N2CCCCCC2)c1 (stereo unspecified) 7.88%
NS(=O)(=O)c1ccc(Nc2nc(-c3ccc4ccccc4c3)cs2)cc1 -0.69%
COc1ccc(-c2csc(Nc3ccc(S(=O)(=O)Nc4cc(C)on4)cc3)n2)cc1 11.9%
CC(=O)Nc1ccc(-c2csc(Nc3ccc(S(N)(=O)=O)cc3)n2)cc1 -2.9%
Nc1ccc(Nc2nc(-c3cc4ccccc4oc3=O)cs2)cc1 47.4%
Cc1cc(NS(=O)(=O)c2ccc(Nc3nc(-c4ccc(C)c(C)c4)cs3)cc2)no1 12.2%
Oc1ccc(-c2csc(Nc3ccc4c(c3)OCO4)n2)c(O)c1 10.8%
CC(=O)Nc1ccc(Nc2nc(-c3cc4ccccc4oc3=O)cs2)cc1 4.39%
COc1ccc(-c2csc(Nc3ccc(S(N)(=O)=O)cc3)n2)cc1 15.2%
Cc1cc(=O)[nH]c(N/N=C/c2c(C)nn(-c3ccccc3)c2Cl)n1 0.59%
CN=c1scc(-c2ccc(Cl)cc2)n1C 3.57%
CC(C(=O)OCC(=O)N1CCCCC1)N1C(=O)c2ccccc2C1=O (stereo unspecified) 2.6%
CC1CCN(S(=O)(=O)c2cn(CC(=O)N3CCN(C)CC3)c(=O)c3ccccc23)CC1 -14%
O=C(CSc1ccc(-c2cccc([N+](=O)[O-])c2)nn1)N1CCCCC1 9.68%
CC(C)(C)S(=O)(=O)N1C[C@H]2CC/C=C\C/C(c3ccccc3)=C\2[C@@H]1CCO 2.11%
CC(C)c1ccc(NC(=O)COC(=O)C2CCCCC2)cc1 1.49%
O=C(NC1CCN(C(=O)N2c3ccccc3Sc3ccccc32)CC1)c1ccccc1Cl 23.6%
O=C(NC1CCN(C(=O)N2c3ccccc3Sc3ccccc32)CC1)c1ccco1 1.56%
CC1C(=O)C(C)C(c2cc(Cl)ccc2O)NC1c1cc(Cl)ccc1O (stereo unspecified) 6.05%
CCC[C@H]1CN(c2ccccc2)C(=O)[C@@H]1CC(=O)Nc1ccc(Br)cc1 13.1%
COc1ccccc1-n1c(=O)c2c3c(sc2n2c(SC)nnc12)CCC3 11.3%
COc1ccccc1-n1c(=O)c2c3c(sc2n2c(SC(C)C)nnc12)CCC3 14.9%
CCSc1nnc2n(-c3ccc(OC)cc3)c(=O)c3c4c(sc3n12)CCCC4 -3.51%
COC(=O)CSc1nnc2n(-c3ccc(OC)cc3)c(=O)c3c4c(sc3n12)CCCCC4 7.39%
O=C(OCC(=O)N1CCc2ccccc21)c1ccncc1 3.21%
CCC(CC)CN1CCC(CN2CCNC(=O)C2=O)CC1 0.28%
CC(=O)Nc1ccc(OC(=O)c2cc3cc(Br)ccc3oc2=O)cc1 10.4%
COc1cc(C(C)=O)ccc1OC(=O)c1cc2cccc(OC)c2oc1=O 2.6%
O=C(Oc1ccccc1)c1cc2ccccc2oc1=O -4.44%
COc1ccc(NC(=O)c2cc3cc(OC)ccc3oc2=O)cc1 7.32%
CCOc1ccccc1OC(=O)c1cc2ccccc2oc1=O 9.21%
COc1cccc2cc(C(=O)Oc3ccccc3)c(=O)oc12 15.6%
COc1cccc2cc(C(C)=O)c(=O)oc12 -3.65%
COc1ccc(NC(=O)c2cc3ccccc3oc2=O)cc1 20.1%
CCN(CC)S(=O)(=O)c1ccc(C(=O)Oc2cc(C)[nH]c(=O)c2[N+](=O)[O-])cc1 0.7%
CCc1cccc(NS(=O)(=O)c2c(C)nc3scc(C)n3c2=O)c1 1.2%
C[C@@H]1CN([C@H](C)CO)C(=O)c2cc(NC(=O)Nc3ccc(F)cc3)ccc2O[C@@H](C)CCCCO[C@H]1CN(C)Cc1ccc(C(=O)O)cc1 10.2%
COc1ccc(N2C(=NC(=O)C3CC3)SC3CS(=O)(=O)CC32)cc1Cl (stereo unspecified) 8.01%
Cc1ccsc1C(=O)OCC(=O)NC1CCCCC1 -3%
O=C1CC(N2CCN(c3ccccc3)CC2)C(=O)N1c1cccc(Cl)c1 (stereo unspecified) 11.1%
COc1ccc(N2CC(C(=O)NNC(=O)c3ccc(Br)cc3)CC2=O)c(OC)c1 (stereo unspecified) 5.62%
O=C(Nc1nc(-c2ccc(F)cc2)cs1)c1cccc(N2C(=O)CCC2=O)c1 4.08%
CCOC(=O)N1c2ccccc2Sc2ccccc21 1.37%
Cc1ccc(SCC(=O)N2c3ccccc3Sc3ccccc32)cc1 6.99%
COc1cc2c(cc1OC)C(c1cccs1)N(C(=O)c1ccncc1)CC2 (stereo unspecified) 11.6%
